Experimental data: PubChem BioAssay
Several values for one entry are separate records, joined by “and”; a condition that tells them apart may be missing. Identical values can stand only once. Activity calls are given as the source filed them.

How the values were obtained:
[1] = binders of probe aFSTL3 on microarray, primary screen, stem cell growth factor project, biochemical, small-molecule microarray, fluorescence 635/667 (AID 1064); conditions: higher = more signal;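 also: measures binding of the biotinylated anti-FSTL3 antibody to printed compounds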
[2] = binders from COS7 lysate, DM2A8 probe, primary screen, torsin A project, cell lysate, small-molecule microarray, fluorescence 635/667 (AID 1065); conditions: higher = more signal, COS7 lysate expressing mutant human TOR1A
[3] = binders of probe aFGF2 on microarray, primary screen, stem cell growth factor project, biochemical, small-molecule microarray, fluorescence 635/667 (AID 1067); conditions: higher = more signal;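 also: measures binding of biotinylated aFGF2 protein to printed compounds on slides; z-score merges feature fluorescence and signal-to-noise across triplicate slides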
[4] = binders of probe aFGF10 on microarray, primary screen, stem cell growth factor project, biochemical, small-molecule microarray, fluorescence 635/667 (AID 1071); conditions: higher = more signal;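 also: score merges 667 nm spot intensity and signal to noise from triplicate slides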
[5] = target: Neurogenic locus notch homolog protein 2 (Homo sapiens) (UniProt Q04721); assay: Notch2 binders on small-molecule microarrays, primary screen, biochemical, small-molecule microarray, 635 nm fluorescence, stem cell growth factors (AID 1073); conditions: Notch2 binding, higher = more signal
[6] = target: Pro-neuregulin-1, membrane-bound isoform (Homo sapiens) (UniProt Q02297); assay: NRG1 binders on small-molecule microarrays, primary screen, psychiatric disease protein project, biochemical, small-molecule microarray, fluorescence 635/667 (AID 1075); conditions: NRG1 binding, 635 nm fluorescence, higher = more signal;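 also: score combines 667 nm spot fluorescence with signal to noise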
[7] = tested on: Neuregulin-1 EGF-like domain; assay: binders of neuregulin-1 EGF-like domain, primary screen, biochemical, small-molecule microarray, 635 nm fluorescence (AID 1081); conditions: small-molecule microarray binding, higher = more signal;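 also: binding of the protein to compounds printed on small-molecule microarray slides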
[8] = FRG1 promoter luciferase signal modulators, primary screen, FRG1 inhibition for FSHD, cell-based, C2C12 myotubes, firefly/Renilla luciferase, luminescence (AID 1084); conditions: higher = more signal, called active from +8 up or from −8 down
[9] = binders of probe aFST on microarray, primary screen, stem cell growth factor project, biochemical, small-molecule microarray, fluorescence 635/667 (AID 1086); conditions: higher = more signal;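 also: score merges 667 nm fluorescence with signal-to-noise of each printed compound spot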
[10] = binders of probe aHhip on microarray, primary screen, stem cell growth factor project, biochemical, small-molecule microarray, fluorescence 635/667 (AID 1087); conditions: higher = more signal;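 also: score merges spot fluorescence at 667nm with spot signal to noise ratio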

Neurogenic locus notch homolog protein 2 (Homo sapiens), sequence (Q04721 whole entry, looked up, canonical isoform): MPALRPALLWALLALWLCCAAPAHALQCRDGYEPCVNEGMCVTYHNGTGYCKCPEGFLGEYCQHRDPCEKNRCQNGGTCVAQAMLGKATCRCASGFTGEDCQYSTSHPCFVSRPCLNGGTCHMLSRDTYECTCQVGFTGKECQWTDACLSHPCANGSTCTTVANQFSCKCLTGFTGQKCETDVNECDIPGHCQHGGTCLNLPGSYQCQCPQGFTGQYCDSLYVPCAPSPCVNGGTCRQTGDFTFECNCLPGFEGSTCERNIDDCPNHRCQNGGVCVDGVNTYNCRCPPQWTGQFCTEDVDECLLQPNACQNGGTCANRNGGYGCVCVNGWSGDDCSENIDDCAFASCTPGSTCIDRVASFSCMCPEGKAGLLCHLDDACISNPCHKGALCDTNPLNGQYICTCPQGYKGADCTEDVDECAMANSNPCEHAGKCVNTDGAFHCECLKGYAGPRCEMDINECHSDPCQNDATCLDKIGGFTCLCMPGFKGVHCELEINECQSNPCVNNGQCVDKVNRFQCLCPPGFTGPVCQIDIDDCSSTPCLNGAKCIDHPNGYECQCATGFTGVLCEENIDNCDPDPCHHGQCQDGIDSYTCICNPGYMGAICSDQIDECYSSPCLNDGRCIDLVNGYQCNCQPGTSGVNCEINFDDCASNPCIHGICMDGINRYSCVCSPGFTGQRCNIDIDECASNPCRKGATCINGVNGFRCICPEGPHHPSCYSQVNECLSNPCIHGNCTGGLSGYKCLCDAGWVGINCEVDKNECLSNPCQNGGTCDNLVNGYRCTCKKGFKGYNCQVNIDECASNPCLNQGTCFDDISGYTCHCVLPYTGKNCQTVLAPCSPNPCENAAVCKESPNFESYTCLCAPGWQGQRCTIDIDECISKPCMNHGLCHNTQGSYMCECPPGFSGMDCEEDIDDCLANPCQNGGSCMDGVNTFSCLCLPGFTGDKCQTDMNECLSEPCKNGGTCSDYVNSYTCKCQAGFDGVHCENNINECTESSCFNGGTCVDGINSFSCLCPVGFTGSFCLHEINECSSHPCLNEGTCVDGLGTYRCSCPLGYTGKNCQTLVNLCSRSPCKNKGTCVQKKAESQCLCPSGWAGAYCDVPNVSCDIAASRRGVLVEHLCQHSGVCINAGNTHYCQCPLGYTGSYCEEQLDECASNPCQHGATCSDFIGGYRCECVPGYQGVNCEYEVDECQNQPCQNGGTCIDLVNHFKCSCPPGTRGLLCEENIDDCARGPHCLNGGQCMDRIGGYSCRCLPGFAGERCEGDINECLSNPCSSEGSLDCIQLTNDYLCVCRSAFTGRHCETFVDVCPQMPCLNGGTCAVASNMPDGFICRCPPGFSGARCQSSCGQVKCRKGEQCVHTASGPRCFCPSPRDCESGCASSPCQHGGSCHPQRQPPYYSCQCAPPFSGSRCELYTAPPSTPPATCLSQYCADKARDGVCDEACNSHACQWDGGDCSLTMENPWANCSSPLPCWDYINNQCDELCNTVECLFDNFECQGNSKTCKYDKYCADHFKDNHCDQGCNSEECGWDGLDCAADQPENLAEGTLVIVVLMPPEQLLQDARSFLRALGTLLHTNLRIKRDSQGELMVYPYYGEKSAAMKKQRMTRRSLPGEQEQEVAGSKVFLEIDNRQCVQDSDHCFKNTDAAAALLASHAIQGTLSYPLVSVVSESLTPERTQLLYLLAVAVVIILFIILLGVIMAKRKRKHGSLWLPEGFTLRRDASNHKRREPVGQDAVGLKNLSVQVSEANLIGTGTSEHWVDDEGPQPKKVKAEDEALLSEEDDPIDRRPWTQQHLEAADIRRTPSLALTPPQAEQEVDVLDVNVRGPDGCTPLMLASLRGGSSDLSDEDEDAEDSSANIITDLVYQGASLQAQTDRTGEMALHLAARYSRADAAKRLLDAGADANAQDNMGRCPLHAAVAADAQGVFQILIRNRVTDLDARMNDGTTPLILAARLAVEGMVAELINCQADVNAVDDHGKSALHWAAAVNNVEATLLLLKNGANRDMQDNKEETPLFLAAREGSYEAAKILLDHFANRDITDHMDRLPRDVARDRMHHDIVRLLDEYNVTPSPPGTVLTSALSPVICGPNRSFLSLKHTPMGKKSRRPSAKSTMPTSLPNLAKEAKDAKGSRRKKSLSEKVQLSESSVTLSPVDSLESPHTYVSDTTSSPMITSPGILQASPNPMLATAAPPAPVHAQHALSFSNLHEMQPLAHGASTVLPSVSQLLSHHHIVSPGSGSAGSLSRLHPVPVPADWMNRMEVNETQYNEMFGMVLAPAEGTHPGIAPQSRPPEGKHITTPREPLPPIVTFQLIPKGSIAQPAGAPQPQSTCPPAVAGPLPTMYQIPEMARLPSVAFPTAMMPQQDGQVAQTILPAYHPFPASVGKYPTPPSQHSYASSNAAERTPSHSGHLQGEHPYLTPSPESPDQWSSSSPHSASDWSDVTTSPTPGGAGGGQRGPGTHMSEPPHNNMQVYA
Pro-neuregulin-1, membrane-bound isoform (Homo sapiens), sequence (Q02297 whole entry, looked up, the tested form may be a part, canonical isoform): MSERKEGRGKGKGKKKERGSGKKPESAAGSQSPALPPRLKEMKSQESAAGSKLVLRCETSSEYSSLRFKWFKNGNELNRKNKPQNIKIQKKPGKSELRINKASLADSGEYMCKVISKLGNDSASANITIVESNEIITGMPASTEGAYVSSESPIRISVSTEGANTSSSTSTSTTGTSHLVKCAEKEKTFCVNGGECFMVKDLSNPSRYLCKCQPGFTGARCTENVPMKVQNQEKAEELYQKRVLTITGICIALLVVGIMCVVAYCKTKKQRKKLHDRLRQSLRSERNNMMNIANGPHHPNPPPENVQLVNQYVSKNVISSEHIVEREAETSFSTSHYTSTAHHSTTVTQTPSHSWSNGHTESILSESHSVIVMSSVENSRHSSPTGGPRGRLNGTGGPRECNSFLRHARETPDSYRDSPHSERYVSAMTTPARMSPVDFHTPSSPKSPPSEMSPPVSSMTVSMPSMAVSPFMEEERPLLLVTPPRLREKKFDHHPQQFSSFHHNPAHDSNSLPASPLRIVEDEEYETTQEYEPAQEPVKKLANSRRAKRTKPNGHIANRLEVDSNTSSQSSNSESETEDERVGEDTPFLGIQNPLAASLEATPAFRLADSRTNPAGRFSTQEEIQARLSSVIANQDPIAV

Row | SMILES | composite z-score [1] | composite z-score [2] | composite z-score [3] | composite z-score [4] | composite z-score [5] | composite z-score [6] | composite z-score [7] | z-score [8] | composite z-score [9] | composite z-score [10]
1 | C=CCN(CCCCC)C(=O)C1N(c2c(Cl)cccc2CO)C(=O)C2C(C(=O)O)C3C=CC21O3 (stereo not given) | 1.15 and 1.51 | -0.58 and -2.44 | -0.283 and -0.216 | -1.66 and -1.11 | -2.36 and -1.86 | -0.855 and -0.992 | -0.506 and -0.277 | 0.887 (inactive) and 0.699 (inactive) | -0.898 and -1.06 | -0.169 and -0.213
2 | C[C@@H]1CC[C@@H](C(=O)O)N[C@H]1c1ccc(-c2ccco2)cc1 | -0.462 | 0.712 | -0.0502 | 0.422 | 0.571 | 0.486 | 0.811 | 0.0786 (inactive) | 0.583 | -0.0173
3 | C=CCN1C(=O)[C@]2(O[C@H](CCn3cc(CCO)nn3)[C@@H]([Si](C)(C)c3ccc(OC)cc3)[C@@H]2C)c2cc(N3C(=O)c4cccc5cccc3c45)ccc21 | -0.298 and -0.359 | 1.1 and -0.4 | -0.0069 and -0.0563 | 0.678 and 0.735 | 0.285 and 0.226 | 1.19 and 0.465 | 1.03 | -2.77 (inactive) and -2.7 (inactive) | 0.115 and -0.305 | -0.0618 and 0.157
4 | C=CCN(CCCC)C(=O)C(c1cccs1)N(C(=O)/C=C\C(=O)O)c1c(Cl)cccc1CO (stereo not given) | 1.46 and 0.323 | -1.19 and -0.707 | -0.288 and -0.203 | -1.27 and -1.8 | -1.97 and -1.39 | -1.26 and -0.533 | -0.751 and 0.176 | -0.165 (inactive) and -0.332 (inactive) | -1.94 and -0.684 | 0.679 and -0.409
5 | C[N+](C)(C)CCCCCCNC(=O)[C@@H]1C[C@@H]2C(=O)N[C@@H](CCCC[N+](C)(C)C)C(=O)N2[C@@H]1c1ccc(O)cc1 | 0.245 and -0.175 | 0.0279 and -0.0321 | -0.12 and -0.181 | 0.0015 and -0.155 | -0.423 and -0.213 | 0.142 and 1.11 | 1.35 and 1.36 | 0.403 (inactive) and 2.73 (inactive) | -0.12 and -0.0447 | -0.206 and -0.266
6 | COc1ccc(O[C@H]2C=C[C@@H](c3ccccc3)O[C@@H]2COC(=O)CCC(C)=NO[C@H](C)c2cn([C@H](CO)Cc3ccccc3)nn2)cc1 | -0.647 and -0.694 | 0.535 and 0.365 | -0.0682 and -0.171 | 0.241 and 0.038 | 0.203 and 0.35 | 0.338 and 0.692 | -0.0177 and 0.384 | 1.61 (inactive) and 1.46 (inactive) | 0.0869 and -0.364 | -0.0196 and 0.201
7 | CC(CO)N1C(=O)[C@@H]2C3C(=O)OCCC=C[C@H]3OC23C=CCN(c2ccc(Cl)cc2)C(=O)[C@@H]13 (stereo not given in full) | 0.982 and -0.0072 | -0.821 and -1.3 | -0.0959 and -0.159 | -0.556 and -0.282 | -0.709 and 0.149 | -0.618 and 2 | 0.923 and 1.44 | 0.741 (inactive) and 1.08 (inactive) | -0.91 and 0.118 | 0.0053 and 0.0092
8 | C=CCN(CCCC)C(=O)C(c1cccs1)N(C(=O)/C=C\C(=O)O)c1ccc(CCO)cc1 (stereo not given) | 0.655 and 1.21 | 0.005 and 0.531 | -0.0493 and -0.166 | 0.115 and -1.62 | -1.83 and -2.34 | 0.863 and -0.409 | 0.867 and -0.0384 | 1.61 (inactive) and 1.37 (inactive) | -0.498 and -1.07 | -0.137 and -0.296
9 | CN1C(=O)C2CC=C([C@H]3Oc4ccccc4S(=O)(=O)N4CCC[C@@H]34)CC2C1=O (stereo not given in full) | -0.203 and -0.0284 | 0.157 and 0.0061 | -0.133 and -0.149 | 0.0694 and -0.0366 | -1.05 and -0.369 | 0.75 and -0.641 | 0.151 and -0.561 | 0.74 (inactive) and 1.05 (inactive) | -0.311 and -0.365 | -0.0645 and -0.123
10 | CCOC(=O)NN=C1C[C@@H](O)[C@@H](O)[C@@H]2[C@@H]3C(=O)N(Cc4ccc5c(c4)OCO5)C(=O)[C@@H]3CC[C@@H]12 | -0.441 | 0.16 | -0.121 | 0.505 | 0.34 | 0.416 | 0.858 | -0.544 (inactive) | 0.16 | 0.007
11 | C=C[C@H](C)[C@H](O)c1ccc(O)c2ccccc12 | 0.101 and 0.398 | 0.848 and -0.282 | -0.144 and -0.0541 | -0.737 and -0.0937 | -1.43 and -0.16 | -0.532 and -0.889 | 0.316 and -0.53 | -0.891 (inactive) and -0.971 (inactive) | -1.03 and -0.735 | -0.12 and -0.0994
12 | C=CCN(CCCC)C(=O)C1N(CCCCCCO)C(=O)C2C(C(=O)O)C3C=CC21O3 (stereo not given) | 1.42 and 1.34 | -0.0373 and -0.98 | -0.153 and -0.112 | -0.0134 and -0.092 | -2.57 and -2.12 | -0.506 and 0.0117 | 0.796 and 1.46 | 0.591 (inactive) and 0.91 (inactive) | -1.41 and -0.957 | -0.383 and -0.204
13 | CCOC(=O)CCN1C(=O)[C@H]2[C@H]3[C@H](O)[C@H](O)CC(=NNC(=O)OCC)[C@@H]3CC[C@H]2C1=O | -0.144 | 0.303 | -0.0459 | 0.348 | 0.708 | -0.388 | -0.0801 | 0.142 (inactive) | 0.62 | -0.0994
14 | COC(=O)C1=C(C)N(Cc2ccccc2)[C@]23O[C@](C(=O)OC)(C(=O)N2[C@@H]1c1ccccc1)[C@H]1CCCC(=O)[C@H]13 | 0.0353 and -0.148 | 0.383 and 1.06 | -0.0333 and -0.0507 | 0.513 and 0.359 | 1.15 and 0.327 | 1.21 and -0.23 | 0.636 and -0.133 | -1.02 (inactive) and 0.357 (inactive) | 0.395 and 0.0869 | 0.186 and -0.236
15 | CC(C)CCN1CCc2nc(-c3ccccc3)c3c(c2C1)CO[C@@H](C)C3 | 1.3 | 0.0532 | -0.0996 | 0.491 | 0.698 | 0.334 | 1.17 | -0.174 (inactive) | 0.57 | 0.208
